# Assay outcomes (PubChem BioAssay)
# Only some compounds are listed: those with a hit (about 11% of all), similar ones and a draw of the others.
# G9a block: blocks human histone lysine methyltransferase G9a; AID 504332; hit rate 8.8% among 350,000; G9a H3K9 monomethylation, AlphaScreen, 2 h; Potency, µM (doses to about 102 µM), for the others: at the highest dose activity, negative = inhibition, most hits filed as inhibitors; Q96KQ7; further: on the % scale 0 is the no-effect control and ±100 the full control effect; nearly all actives have a fitted effect of over 75% in size
# Target sequence (Q96KQ7 913-1193 limits assumed): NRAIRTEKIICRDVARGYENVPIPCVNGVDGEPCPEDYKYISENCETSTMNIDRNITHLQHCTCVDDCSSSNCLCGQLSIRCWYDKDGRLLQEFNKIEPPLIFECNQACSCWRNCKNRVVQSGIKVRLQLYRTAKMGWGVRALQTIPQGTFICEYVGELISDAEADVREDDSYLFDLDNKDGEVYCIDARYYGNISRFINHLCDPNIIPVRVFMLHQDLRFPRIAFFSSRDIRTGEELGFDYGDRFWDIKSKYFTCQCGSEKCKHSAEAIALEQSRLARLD
#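 G9a (20 nM) preincubated 15 min RT with compounds, then 500 nM biotinylated H3K9 peptide and 20 uM SAM added; 2 h RT reaction. Monomethyl-H3K9 product detected by AlphaScreen with anti-H3K9me1 antibody, streptavidin donor and anti-rabbit IgG acceptor beads.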
# HP1b binding inh: HP1-beta chromodomain-methylated histone interaction inhibition | AlphaScreen HP1-beta / biotin-H3K9me3 peptide binding | Potency, µM (doses to about 114 µM), for inactives: at the highest dose activity change, negative = inhibition, most hits filed as inhibitors | hit rate 0.56% among 390,000 | AID 540317; further: nearly all actives have a fitted effect of over 70% in size
#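 Compound inhibition of the preformed complex between 50 nM HP1-beta and 50 nM biotinylated H3K9me3 peptide was read by AlphaScreen. Buffer was PBS pH 7.4 with 0.01% Tween-20. Incubations ran 30 min at room temperature, with 10 ug/mL donor/acceptor beads.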
# VDR inh: blocks the human vitamin D receptor; P11473; VDR-SRC2-3 peptide fluorescence polarization, 2 h; Potency, µM, without a hit: max response, negative = inhibition, most hits filed as inhibitors; hit rate 0.93% among 400,000; further: on the % scale 0 is the no-effect control and ±100 the full control effect
# Target sequence (P11473 whole entry, looked up): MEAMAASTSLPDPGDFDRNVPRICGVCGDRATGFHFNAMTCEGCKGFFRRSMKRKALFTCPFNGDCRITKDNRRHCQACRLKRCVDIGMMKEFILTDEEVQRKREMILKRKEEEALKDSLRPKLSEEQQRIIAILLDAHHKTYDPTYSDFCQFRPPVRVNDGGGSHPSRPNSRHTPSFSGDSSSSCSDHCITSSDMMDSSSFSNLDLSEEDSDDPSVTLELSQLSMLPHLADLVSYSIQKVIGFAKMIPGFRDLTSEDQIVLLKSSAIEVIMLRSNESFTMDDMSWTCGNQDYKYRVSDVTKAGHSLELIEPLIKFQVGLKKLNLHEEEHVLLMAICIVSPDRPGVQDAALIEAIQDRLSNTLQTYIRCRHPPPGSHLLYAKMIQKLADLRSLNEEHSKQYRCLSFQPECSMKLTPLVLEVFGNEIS
#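 Two reagent solutions held at 4 deg C in the dark were dispensed, compounds pinned at 23 nl, and the mixture incubated 2 h at room temperature. Read-out: fluorescence polarization of VDR–SRC2-3 peptide binding.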
# JMJD2A Tudor inh: inhibitors of human JMJD2A Tudor domain | AlphaScreen JMJD2A-Tudor / H3K4me3 peptide binding | O75164 | AID 504339 | hit rate 4.4% among 390,000 | Potency, µM (titrated, usually from 114 µM), inactives show at the top dose activity change, negative = inhibition, actives largely listed as inhibitors; further: on the % scale 0 is the no-effect control and ±100 the full control effect; nearly all actives have a fitted effect of over 50% in size
# PLK1 PBD block: PLK1 (human) polo-box domain binding inhibition; P53350; Plk1 PBD binding of FITC phosphopeptide, fluorescence polarization; Potency, µM, without a hit: max response, negative = inhibition, usual class: inhibitors; hit rate 2.8% among 360,000; further: series mostly up to about 57 µM; on the % scale 0 is the no-effect control and ±100 the full control effect; nearly all actives have a fitted effect of over 65% in size
# BAZ2B inh: blocks human BAZ2B. AlphaScreen BAZ2B-H3K14Ac peptide displacement. Potency, µM (doses to about 114 µM), for the others: top-dose activity change, negative = inhibition, most hits filed as inhibitors. AID 504333. hit rate 4.4% among 360,000. Q9UIF8; further: on the % scale 0 is the no-effect control and ±100 the full control effect; nearly all actives have a fitted effect of over 60% in size
#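 Multi-concentration screen (max 110 uM) measuring displacement of acetylated histone H3 peptide from BAZ2B by AlphaScreen, using 50 nM protein, 50 nM peptide and 10 ug/mL streptavidin donor plus Ni-chelate acceptor beads.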
# The depositor's hits bear a star; ? = inconclusive; nt = not tested or not shown; ! = repeats disagree; [ ] = remark or other dose. The call rests on the fitted dose curve; in most records, active means well fitted curve in the direction sought with a large enough effect; inconclusive means small, poorly fitted or top-dose-only effect, or another doubt; inactive means no such curve, though single readings can be large; an effect the other way counts as inactive or inconclusive. Potency means the concentration at half of the fitted maximal effect.
SMILES,G9a block,HP1b binding inh,VDR inh,JMJD2A Tudor inh,PLK1 PBD block,BAZ2B inh
CCOc1ccc(NC(=O)c2ccc(NC(=O)Cc3n[nH]c(=O)c4ccccc34)cc2)cc1,56.2µM*,20.3%,-5.4%,1.4%,-5.0%,-13.6%
CC(C)(C)OC(=O)N1CCC(NC(=O)c2[nH]cnc2C(=O)Nc2ccon2)CC1,10.6%[0.501 µM],62.8%,-7.4%,-23.2%,5.4%,56.2µM*
O=[N+]([O-])c1ccc(NC(=S)N2CCc3ccccc32)cc1,35.5µM*,-15.5%,-9.3%,?,-15.5%,?
CCCCNC(=O)C1CCN(C/C(C)=C/c2ccccc2)CC1,?,-9.4%,-7.5%,6.31µM*,?,50.1µM*
CC(C)(C)c1ccc(Oc2nc3ccccn3c(=O)c2/C=C(\C#N)c2nc3ccccc3[nH]2)cc1,6.5%[59 µM],53.5%,-5.6%,0.0%,nt,2.3%
Cc1cccc2cc(CN(Cc3nnnn3C3CCCCC3)C3CCCC3)c3nnnn3c12,0.2%[59 µM],67.4%,12.8%,-10.7%,-9.0%,6.8%
CC1CCc2sc(C(=O)NN=C3CCC(c4ccccc4)CC3)cc2C1 (stereo not drawn),6.9%[59 µM],2.9%,-8.6%,?,?,45.4%
O=C(COC(=O)CNC(=O)c1ccccc1)Nc1nnc(-c2ccccc2)o1,44.7µM*,50.9%,-6.9%,?,0.4%,?
COc1ccc(CCN2CC(C(=O)Nc3cc(S(C)(=O)=O)ccc3Cl)CC2=O)cc1OC (stereo not drawn),7.1%,8.9%,-3.9%,-11.0%,3.2%,-6.5%
CC(C(=O)NCCC1=CCCCC1)c1ccc([N+](=O)[O-])cc1 (stereo not drawn),?,30.8%,-5.8%,-6.3%,?,-2.8%
O=C1N=c2ccccc2=C1c1sc(=S)n(CC2CCCO2)c1O (stereo not drawn),?,8.8%,9.2%,-7.6%,-1.8%,?
CC(=O)C(Sc1ccc2nnc(-c3ccc(C)cc3)n2n1)C(C)=O,31.6µM*,21.9%,-13.0%,?,0.2%,-2.0%
CCCNC(=O)C1(C)CCN(CCC(=O)c2ccc(Br)cc2)C1 (stereo not drawn),nt,nt,nt,nt,10.6µM*,nt
Cc1ccnc(Nc2cccnc2)n1,nt,nt,nt,nt,-5.2%,nt
CN1C(=O)C2C(c3ccc(N(C)C)cc3)NN(Cc3ccccc3)C2C1=O (stereo not drawn),?,?,-10.7%,?,-3.1%,39.8µM*
COCC(=O)N(CCc1ccc(OC)c(OC)c1)Cc1cc2cc(C)ccc2nc1Cl,-2.6%[59 µM],-12.6%,-9.7%,-27.1%,?,-14.6%
CCOC(=O)/C=C1\CN(Cc2cc(OC)c(OC)c(OC)c2)S(=O)(=O)c2ccc(C(F)(F)F)cc21,35.5µM*,23.4%,-5.1%,-30.1%,-21.0%,?
Cc1c(Cl)c(-c2n[nH]c(=S)n2Cc2ccco2)nn1C,7.94µM*,20.5%,-8.7%,8.91µM*,-7.0%,-9.1%
Cc1ccc(NC(=O)Cn2c(=O)n(-c3ccc(C)cc3)c(=O)c3ccc(C(=O)NCc4ccccc4Cl)cc32)cc1,8.5%[59 µM],31.0%,-2.9%,5.7%,nt,nt
N#Cc1cccc(OC2=NS(=O)(=O)c3ccccc32)c1,nt,nt,nt,35.5µM*,nt,nt
COc1cc(NC(=O)c2ccc(F)cc2)c(OC)cc1NC(=O)CN1CCOCC1,20.0%[12.7 µM],6.7%,4.0%,-20.5%,-2.5%,-24.2%
CC(C)(C)OC(=O)N/N=C\c1cccnc1,1.26µM*,2.6%,5.1%,-15.0%[11.4 µM],-21.2%,-31.0%
Cc1ccc2c(c1)C(=O)C(=O)N2Cc1ccccc1,nt,?,79.4µM*,?,-17.7%,nt
COc1ccc(/C=N/N2CCN(c3ccc(Cl)cc3)CC2)cc1,9.3%,18.1%,8.5%,-17.7%,-7.4%,-23.8%
O=C(O)CCN1C(=O)C(=C2CCCCCC2)SC1=S,44.7µM*,34.8%,-25.4%,-13.3%,?,9.7%
SMILES,G9a block,HP1b binding inh,VDR inh,JMJD2A Tudor inh,PLK1 PBD block,BAZ2B inh
CCCC(=O)NC(NC1CCS(=O)(=O)C1)C(Cl)(Cl)Cl (stereo not drawn),nt,-16.0%,-1.6%,-15.8%[11.4 µM],26.7µM*,-4.1%
CC1C(=O)C(C)(C)C(=O)OC1c1ccccc1 (stereo not drawn),8.3%[59 µM],37.8%,-10.3%,-10.7%,-8.0%,-13.8%
O=C(NC(=S)Nc1ccc(S(=O)(=O)Nc2ccccc2)cc1)C1CC1,14.1µM*,-3.9%,-3.2%,-21.3%,-26.7%,-31.1%
COc1ccc(C(=O)C2CCCN(C(=O)c3ccc(C(C)=O)s3)C2)c(C)c1 (stereo not drawn),16.0%[12.7 µM],2.9%,-1.4%,-35.6%,29.9µM*,-5.7%
COc1ccc(Cc2nnc(NN)[nH]c2=O)cc1OC,4.0%,37.2%,4.2%,2.51µM*,2.8%,3.98µM*
CC(=O)Nc1sc2c(c1CN1CCCC1)CCCC2,?,-2.7%,3.0%,-19.0%,-2.6%,0.5%
CCS(=O)(=O)C1=NN2C(=N)/C(=C\c3ccc(OS(=O)(=O)c4ccccc4)cc3)C(=O)N=C2S1,39.8µM*,4.5%,50.1µM*,?,21.2µM*,50.1µM*
COc1cc(C2C3=C(CC(C)(C)CC3=O)N(C)C3=C2C(=O)CC(C)(C)C3)ccc1O,nt,18.6%,10.4%,-1.4%,-6.6%,-2.0%
COC(=O)c1cc2sc(Cl)cc2n1Cc1nc(-c2ccccc2C)oc1C,-9.3%[59 µM],40.9%,2.2%,-2.5%,nt,0.1%
Cc1cccc(C)c1NC(=S)/N=C/N(C)C,-12.4%[59 µM],-22.4%,?,14.1µM*,?,-6.7%
Nn1c(-c2cccc(Br)c2)n[nH]c1=S,2.24µM*,-10.0%,1.9%,35.5µM*,-16.7%,?
CCOC(=O)c1cc(-c2ccccc2)n(CC(=O)N(C)c2ccc(OC)cc2)c1C,-48.5%[59 µM],-9.1%,15.4%,?,nt,?
Cc1ccccc1N(CC(=O)NC1CCCCC1)C(=O)CNC(=O)c1cccs1,7.6%,-1.5%,6.1%,1.0%,2.8%,25.8%
O=C(CSc1ccc2nnc(-c3cccc(F)c3)n2n1)NCC1CCCO1 (stereo not drawn),5.01µM*,?,-26.4%,31.6µM*,?,-4.0%
O=C(Nc1nc(=O)n(C(=O)c2cccc(C(F)(F)F)c2)s1)c1ccccc1,?,77.1%,14.1µM*,-16.9%,16.8µM*,?
O=[N+]([O-])c1ccccc1N/N=C/c1c[nH]c2ccccc12,?,12.6µM*,6.6%,11.2µM*,1.6%,10µM*
COc1ccc(C2C3C=CCCC3(C)C(=O)N2Cc2ccccc2)cc1Cl (stereo not drawn),nt,18.7%,-8.2%,-15.9%,nt,nt
COCCn1c(C)cc(/C=C2/NC(=O)N(c3cccc(Cl)c3)C2=O)c1C,50.1µM*,7.5%,-18.2%,-24.1%,-4.5%,-37.4%
O=C(O)CCN1C(=O)C2CCCCC2C1=O (stereo not drawn),-62.5%,36.2%,1.2%,-8.6%,-2.7%,-2.6%
